# Test results reported in PMC11062922 (Nature Chemical Biology, 2023).
# Read-outs that look alike come from different tables or passages of the source.
# Tested on: AAK1
# Conditions: read-out: apparent Kd, n = 1
substance,measurement,setting,value
Lestaurtinib,potency estimated from few doses,"compound concentrations:100 nM and 1000 nM (sheet 'Lestaurtinib' of Supplementary Table 1),run:Lestaurtinib_02339_R2,Plate:MR001",85.5 nM
same,potency estimated from few doses,"compound concentrations:100 nM and 1000 nM (sheet 'Lestaurtinib' of Supplementary Table 1),run:Lestaurtinib_02339_R3,Plate:MR001",53.3 nM
same,potency estimated from few doses,"compound concentrations:100 nM and 1000 nM (sheet 'Lestaurtinib' of Supplementary Table 1),run:Lestaurtinib_02364_R3,Plate:MR002",69.8 nM
same,potency estimated from few doses,"compound concentrations:100 nM and 1000 nM (sheet 'Lestaurtinib' of Supplementary Table 1),run:Lestaurtinib_02367_R1,Plate:MR003",65.4 nM
same,potency estimated from few doses,"compound concentrations:100 nM and 1000 nM (sheet 'Lestaurtinib' of Supplementary Table 1),run:Lestaurtinib_02367_R2,Plate:MR003",78.3 nM
same,potency estimated from few doses,"compound concentrations:100 nM and 1000 nM (sheet 'Lestaurtinib' of Supplementary Table 1),run:Lestaurtinib_02367_R3,Plate:MR003",77.2 nM
same,potency estimated from few doses,"compound concentrations:100 nM and 1000 nM (sheet 'Lestaurtinib' of Supplementary Table 1),run:Lestaurtinib_02381_R1,Plate:MR004",66.8 nM
same,potency estimated from few doses,"compound concentrations:100 nM and 1000 nM (sheet 'Lestaurtinib' of Supplementary Table 1),run:Lestaurtinib_02381_R3,Plate:MR004",45.5 nM
same,potency estimated from few doses,"compound concentrations:100 nM and 1000 nM (sheet 'Lestaurtinib' of Supplementary Table 1),run:Lestaurtinib_02407_R1,Plate:MR005",63.9 nM
same,potency estimated from few doses,"compound concentrations:100 nM and 1000 nM (sheet 'Lestaurtinib' of Supplementary Table 1),run:Lestaurtinib_02407_R2,Plate:MR005",53.3 nM
same,potency estimated from few doses,"compound concentrations:100 nM and 1000 nM (sheet 'Lestaurtinib' of Supplementary Table 1),run:Lestaurtinib_02407_R3,Plate:MR005",73.1 nM
same,potency estimated from few doses,"compound concentrations:100 nM and 1000 nM (sheet 'Lestaurtinib' of Supplementary Table 1),run:Lestaurtinib_02422_R2,Plate:MR006",18.9 nM
same,potency estimated from few doses,"compound concentrations:100 nM and 1000 nM (sheet 'Lestaurtinib' of Supplementary Table 1),run:Lestaurtinib_02422_R3,Plate:MR006",72.2 nM
same,potency estimated from few doses,"compound concentrations:100 nM and 1000 nM (sheet 'Lestaurtinib' of Supplementary Table 1),run:Lestaurtinib_02437_R2,Plate:MR007",69.6 nM
same,potency estimated from few doses,"compound concentrations:100 nM and 1000 nM (sheet 'Lestaurtinib' of Supplementary Table 1),run:Lestaurtinib_02438_R1,Plate:MR008",74.4 nM
same,potency estimated from few doses,"compound concentrations:100 nM and 1000 nM (sheet 'Lestaurtinib' of Supplementary Table 1),run:Lestaurtinib_02438_R2,Plate:MR008",72.4 nM
same,potency estimated from few doses,"compound concentrations:100 nM and 1000 nM (sheet 'Lestaurtinib' of Supplementary Table 1),run:Lestaurtinib_02443_R1,Plate:MR009",59.8 nM
same,potency estimated from few doses,"compound concentrations:100 nM and 1000 nM (sheet 'Lestaurtinib' of Supplementary Table 1),run:Lestaurtinib_02443_R2,Plate:MR009",72.4 nM
same,potency estimated from few doses,"compound concentrations:100 nM and 1000 nM (sheet 'Lestaurtinib' of Supplementary Table 1),run:Lestaurtinib_02473_R1,Plate:MR010",56.2 nM
same,potency estimated from few doses,"compound concentrations:100 nM and 1000 nM (sheet 'Lestaurtinib' of Supplementary Table 1),run:Lestaurtinib_02473_R3,Plate:MR010",40.1 nM
same,potency estimated from few doses,"compound concentrations:100 nM and 1000 nM (sheet 'Lestaurtinib' of Supplementary Table 1),run:Lestaurtinib_02482_R1,Plate:MR011",62.4 nM
same,potency estimated from few doses,"compound concentrations:100 nM and 1000 nM (sheet 'Lestaurtinib' of Supplementary Table 1),run:Lestaurtinib_02482_R2,Plate:MR011",81.9 nM
same,potency estimated from few doses,"compound concentrations:100 nM and 1000 nM (sheet 'Lestaurtinib' of Supplementary Table 1),run:Lestaurtinib_02482_R3,Plate:MR011",69.5 nM
same,potency estimated from few doses,"compound concentrations:100 nM and 1000 nM (sheet 'Lestaurtinib' of Supplementary Table 1),run:Lestaurtinib_02487_R1,Plate:MR012",45.5 nM
same,potency estimated from few doses,"compound concentrations:100 nM and 1000 nM (sheet 'Lestaurtinib' of Supplementary Table 1),run:Lestaurtinib_02487_R2,Plate:MR012",64.8 nM
same,potency estimated from few doses,"compound concentrations:100 nM and 1000 nM (sheet 'Lestaurtinib' of Supplementary Table 1),run:Lestaurtinib_02487_R3,Plate:MR012",70.8 nM
same,potency estimated from few doses,"compound concentrations:100 nM and 1000 nM (sheet 'Lestaurtinib' of Supplementary Table 1),run:Lestaurtinib_02496_R1,Plate:MR013",93.7 nM
same,potency estimated from few doses,"compound concentrations:100 nM and 1000 nM (sheet 'Lestaurtinib' of Supplementary Table 1),run:Lestaurtinib_02496_R2,Plate:MR013",80.9 nM
same,potency estimated from few doses,"compound concentrations:100 nM and 1000 nM (sheet 'Lestaurtinib' of Supplementary Table 1),run:Lestaurtinib_02566_R1,Plate:MR014",85.4 nM
same,potency estimated from few doses,"compound concentrations:100 nM and 1000 nM (sheet 'Lestaurtinib' of Supplementary Table 1),run:Lestaurtinib_02566_R2,Plate:MR014",74.9 nM
same,potency estimated from few doses,"compound concentrations:100 nM and 1000 nM (sheet 'Lestaurtinib' of Supplementary Table 1),run:Lestaurtinib_02572_R1,Plate:MR015",46 nM
same,potency estimated from few doses,"compound concentrations:100 nM and 1000 nM (sheet 'Lestaurtinib' of Supplementary Table 1),run:Lestaurtinib_02572_R2,Plate:MR015",79.8 nM
same,potency estimated from few doses,"compound concentrations:100 nM and 1000 nM (sheet 'Lestaurtinib' of Supplementary Table 1),run:Lestaurtinib_02572_R3,Plate:MR015",95.8 nM
same,potency estimated from few doses,"compound concentrations:100 nM and 1000 nM (sheet 'Lestaurtinib' of Supplementary Table 1),run:Lestaurtinib_02577_R1,Plate:MR016",58.2 nM
same,potency estimated from few doses,"compound concentrations:100 nM and 1000 nM (sheet 'Lestaurtinib' of Supplementary Table 1),run:Lestaurtinib_02577_R2,Plate:MR016",52.8 nM
same,potency estimated from few doses,"compound concentrations:100 nM and 1000 nM (sheet 'Lestaurtinib' of Supplementary Table 1),run:Lestaurtinib_02577_R3,Plate:MR016",59.6 nM
same,potency estimated from few doses,"compound concentrations:100 nM and 1000 nM (sheet 'Lestaurtinib' of Supplementary Table 1),run:Lestaurtinib_02584_R1,Plate:MR017",83.9 nM
same,potency estimated from few doses,"compound concentrations:100 nM and 1000 nM (sheet 'Lestaurtinib' of Supplementary Table 1),run:Lestaurtinib_02584_R2,Plate:MR017",61 nM
same,potency estimated from few doses,"compound concentrations:100 nM and 1000 nM (sheet 'Lestaurtinib' of Supplementary Table 1),run:Lestaurtinib_02584_R3,Plate:MR017",88.2 nM
same,potency estimated from few doses,"compound concentrations:100 nM and 1000 nM (sheet 'Lestaurtinib' of Supplementary Table 1),run:Lestaurtinib_02601_R1,Plate:MR018",68.7 nM
same,potency estimated from few doses,"compound concentrations:100 nM and 1000 nM (sheet 'Lestaurtinib' of Supplementary Table 1),run:Lestaurtinib_02601_R3,Plate:MR018",47.3 nM
same,potency estimated from few doses,"compound concentrations:100 nM and 1000 nM (sheet 'Lestaurtinib' of Supplementary Table 1),run:Lestaurtinib_02606_R1,Plate:MR019",69.9 nM
